Our source for the growth values is PubChem BioAssay (NCI).

The panel holds about 83,000 compounds, 20% with a hit somewhere; the sample as a whole holds those more often.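 Each cell line was grown in a 96-well plate and treated with one concentration of compound for 48 hours. Values below 10 were considered active.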 Unmarked numbers belong to inactive results. Activity calls are given as the source filed them.

Among the test systems are SK-MEL-2 melanoma; EKVX NSCLC; SN12C renal; UO-31 renal; ACHN renal; CAKI-1 renal; A498 renal; CCRF-CEM leukemia; MOLT-4 leukemia; TK-10 renal.
Experiment in all cases: NCI-60 one-dose screen, 48 h (100 = growth as untreated, 0 = no growth, -100 = all killed)
Common to all, as to conditions: 10 µM unless noted

As to `Cc1c(C(=O)Nc2nc(-c3ccccc3)cs2)nnn1-c1cccc2ccccc12`, the growth in the experiment with SK-MEL-2 melanoma is 48.2% [50 µM]; in the experiment with EKVX NSCLC it was 39.3% [50 µM]; in the experiment on SN12C renal, 67.9% [50 µM]; in the experiment with UO-31 renal, 49.7% [50 µM]; in the experiment with ACHN renal, 58.1% [50 µM]; with CAKI-1 renal it was 35.8% [50 µM]. Further, the figures for the growth in the experiment on A498 renal, in the experiment with CCRF-CEM leukemia and with MOLT-4 leukemia were 58.5% [50 µM], 47.2% [50 µM] and 30.4% [50 µM], respectively.
As to `FC(F)(F)Oc1ccc2c(c1)C[C@H]1C[C@@H](c3ccoc3)N2O1`, the growth with SK-MEL-2 melanoma was 118%; in the experiment with EKVX NSCLC, 93.9%; in the experiment with SN12C renal it was 110%; in the experiment with UO-31 renal, 100%; in the experiment on TK-10 renal, 97.4%; in the experiment with A498 renal, 93.2%. The growth with CCRF-CEM leukemia is 102%; with MOLT-4 leukemia, 96.4%.
As for `O=C1CCC(N2Cc3c(C#CCCCNC(=O)c4cc5c(o4)C(=O)c4ccccc4C5=O)cccc3C2=O)C(=O)N1` (stereo not given), the growth was -26.6% (active) in the experiment on SK-MEL-2 melanoma; 64.4% with EKVX NSCLC; -92.2% (active) with SN12C renal; 86.4% with UO-31 renal; 101% in the experiment on TK-10 renal; 78.7% in the experiment with CAKI-1 renal. Also, the growth was 12.3% in the experiment with CCRF-CEM leukemia and 8.52% (active) in the experiment with MOLT-4 leukemia.
Turning to `COc1ccccc1CNCCCCCCCCCCCCN1C(=O)c2ccc3c4c(ccc(c24)C1=O)C(=O)N(CCCCCCCCCCCCNCc1ccccc1OC)C3=O`, the growth was 107% with SK-MEL-2 melanoma; 109% with EKVX NSCLC; 74.1% in the experiment on SN12C renal; 109% with UO-31 renal; 78.4% in the experiment with ACHN renal; 102% with CAKI-1 renal. The growth in the experiment on A498 renal was -60.4% (active); in the experiment with CCRF-CEM leukemia, 50.4%; with MOLT-4 leukemia it was 64.6%.
Turning to `CCCCc1ccc(C(O)(CCN2CC3CCC(CC3)C2)c2ccccc2)cc1` (stereo not given), the growth in the experiment on SK-MEL-2 melanoma is 98%; in the experiment on EKVX NSCLC, 87.4%; in the experiment on SN12C renal, 95.7%; in the experiment on UO-31 renal it was 65.3%; in the experiment with TK-10 renal it was 104%; in the experiment with CAKI-1 renal, 92.6%. For the same compound, the figures for the growth in the experiment with A498 renal and in the experiment on MOLT-4 leukemia were 77% and 80.9%, respectively.
In the case of `CN1CCc2cccc3c2C1Cc1ccc(O)c(O)c1-3` (stereo not given), the growth with SK-MEL-2 melanoma was 117%; in the experiment on EKVX NSCLC, 75.4%; in the experiment with SN12C renal, 88.4%; in the experiment on UO-31 renal, 64.2%; in the experiment on ACHN renal, 73%; in the experiment on CAKI-1 renal, 63.4%. Moreover, the growth in the experiment on A498 renal was 103%; in the experiment on CCRF-CEM leukemia it was 37.9%.
Consider `Brc1ccc(Br)nn1`, for which the growth in the experiment on SK-MEL-2 melanoma was -50.2% (active); with EKVX NSCLC, -95.4% (active); in the experiment with SN12C renal, -76.8% (active); in the experiment with UO-31 renal it was -39.9% (active); in the experiment on TK-10 renal, -78.3% (active); in the experiment with A498 renal, -80.8% (active). In addition, the growth is -13.5% (active) in the experiment with CCRF-CEM leukemia and -13.6% (active) in the experiment with MOLT-4 leukemia.
As to `O=c1[nH]c(=O)n(Cc2ccc(F)cc2)cc1F`, the growth is 111% [50 µM] in the experiment with SK-MEL-2 melanoma; 105% [50 µM] in the experiment on EKVX NSCLC; 99.8% [50 µM] in the experiment on SN12C renal; 89.4% [50 µM] with UO-31 renal; 105% [50 µM] with ACHN renal; 95.3% [50 µM] with CAKI-1 renal. Also, the values for the growth with A498 renal, in the experiment with CCRF-CEM leukemia and in the experiment with MOLT-4 leukemia were 92.1% [50 µM], 104% [50 µM] and 96% [50 µM], respectively.
As to `Cc1ccccc1-n1nnc(C(=O)Nc2nc(-c3ccccc3)c(-c3ccccc3)s2)c1C`, the growth with SK-MEL-2 melanoma was 89% [50 µM]; in the experiment on EKVX NSCLC it was 69.8% [50 µM]; in the experiment on SN12C renal, 79.2% [50 µM]; with UO-31 renal it was 86% [50 µM]; in the experiment on ACHN renal, 84.6% [50 µM]; with CAKI-1 renal it was 63.5% [50 µM]. Besides, the results for the growth in the experiment with A498 renal, with CCRF-CEM leukemia and in the experiment with MOLT-4 leukemia were 104% [50 µM], 63.5% [50 µM] and 67% [50 µM], respectively.
Consider `Cc1ccccc1-n1nnc(C(=O)Nc2ccc(-c3ccccc3)cn2)c1C`, for which the growth was 42% [50 µM] in the experiment with SK-MEL-2 melanoma; 34.8% [50 µM] in the experiment on EKVX NSCLC; 64.4% [50 µM] in the experiment on SN12C renal; 38.8% [50 µM] with UO-31 renal; 46% [50 µM] in the experiment with ACHN renal; 31.1% [50 µM] in the experiment with CAKI-1 renal. Besides, the growth is 61.2% [50 µM] in the experiment with A498 renal, 51.8% [50 µM] in the experiment on CCRF-CEM leukemia and 8.31% [50 µM] (active) with MOLT-4 leukemia.
For the compound `c1ccc2cc(-c3n(Cc4ccc5ccccc5n4)c4ccccc4[n+]3Cc3ccc4ccccc4n3)ccc2c1`, the growth was -42.9% (active) in the experiment on SK-MEL-2 melanoma; 4.21% (active) with EKVX NSCLC; 0.451% (active) with SN12C renal; -14.3% (active) in the experiment on UO-31 renal; 7.63% (active) in the experiment with ACHN renal; -47.6% (active) with CAKI-1 renal. In addition, the growth is -22.3% (active) in the experiment on A498 renal, 8.55% (active) in the experiment with CCRF-CEM leukemia and -32.8% (active) in the experiment with MOLT-4 leukemia.
Regarding `COc1ccc(/C=C(\C#N)c2cc3ccccc3n2C)cc1`, the growth was 67% in the experiment on SK-MEL-2 melanoma; 39.1% in the experiment on EKVX NSCLC; 44.7% in the experiment with SN12C renal; 48.5% in the experiment with UO-31 renal; 45.5% with ACHN renal; 33.5% in the experiment on CAKI-1 renal. For the same compound, the growth is -12.9% (active) with A498 renal, 18.3% in the experiment with CCRF-CEM leukemia and 17.4% in the experiment on MOLT-4 leukemia.
With `O=C(COc1cccc(/C=C2\COc3ccccc3C2=O)c1)c1ccccc1`, the growth in the experiment with SK-MEL-2 melanoma is 70.7%; with EKVX NSCLC, 84%; in the experiment with SN12C renal it was 84.9%; with UO-31 renal it was 75.1%; with ACHN renal, 86.8%; with CAKI-1 renal, 53.2%. Further, the growth in the experiment on A498 renal is 86.9%; in the experiment on CCRF-CEM leukemia, -32.7% (active); in the experiment on MOLT-4 leukemia, -21.9% (active).
Take `COc1cc(/C=C/C(=O)C(=Cc2ccc(F)c(F)c2)C(=O)/C=C/c2ccc(O)c(OC)c2)ccc1O`: the growth was 6.91% (active) in the experiment with SK-MEL-2 melanoma; 72.1% with EKVX NSCLC; 31.2% in the experiment on SN12C renal; 53.2% in the experiment with UO-31 renal; 27.3% in the experiment on ACHN renal; 95.6% with CAKI-1 renal. Further, the values for the growth in the experiment with A498 renal, in the experiment on CCRF-CEM leukemia and in the experiment on MOLT-4 leukemia were 116%, 9.98% (active) and 12.2%, respectively.
Turning to `CCOC(=O)n1cc(C2=C(c3cn(C)c4ccccc34)COC2=O)c2ccccc21`, the growth in the experiment on SK-MEL-2 melanoma was 57.8%; with EKVX NSCLC, 45.2%; in the experiment on SN12C renal it was 23.9%; with UO-31 renal, 34.8%; with ACHN renal it was 26.6%; in the experiment on CAKI-1 renal, 13.2%. The growth in the experiment with A498 renal was -14.3% (active); in the experiment with CCRF-CEM leukemia, 16.8%; in the experiment on MOLT-4 leukemia it was 18.3%.
